Compound activity from PubChem.
PERK inhibitor: inhibitors of human PERK kinase. Q9NZJ5. CHO PERK-DD fusion, SEAP luminescence translation reporter. inhibition, % at 5.6 µM. 220,000 tested, 0.17% active;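 active = inhibition above the mean inhibition of all tested compounds plus 3 SD, set separately per screening campaign, cut at about 2.9% in these data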;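 note: PERK kinase domain activated by AP20187 dimerizer at 100 nM; 0% = DMSO with dimerizer and 100% = rapamycin at 8.4 µM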
MLLE-PAM2 inh: blocks PAM2 peptide binding to the PABP1 MLLE domain; P11940; GST-MLLE / FITC-PAM2 fluorescence polarization; inhibition, % at 20 µM; 360,000 tested, 0.36% active; in the data active = inhibition above about 35%, passing the limit was not always enough;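 note: plate controls were DMSO wells with GST-MLLE for no effect and wells lacking GST-MLLE protein for full effect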
PABP FP inh: PABP-poly(A) binding inhibition; P11940; PABP-poly(A) RNA binding, fluorescence polarization; inhibition, % at 35 µM; 290,000 tested, 1% active; AID 2014;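 note: calls also rest on retests at 20 µM and on dose response follow-up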
eIF4H inh: inhibitors of RNA binding by human eIF4H | inhibition, % at 35 µM | Q15056 | 290,000 tested, 0.94% active | AID 2012 | eIF4H fluorescence polarization binding assay;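 note: calls also rest on retests at 20 µM and on dose response follow-up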
GRK2 inh: inhibitors of human GRK2 displacing RNA aptamer; inhibition of aptamer binding, % at 10 µM; bead flow cytometry, FAM-aptamer displacement from GRK2; P25098; 330,000 tested, 0.59% active;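 active = inhibition of aptamer binding above 40%, roughly 3 SD of noise, on plates passing a quality check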;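 note: median bead fluorescence of bound FAM aptamer so fluorescent compounds give negative values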
GRK2 CP1: confirmation of human GRK2 inhibitors displacing RNA aptamer; AID 504451; bead-bound GRK2, FAM-aptamer displacement, flow cytometry; aptamer displacement, % at 10 µM; 2,000 tested, 4% active; shares compounds with GRK2 inh;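 active = aptamer displacement above 40%, near three times the noise of non-fluorescent compounds, on plates passing quality checks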;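 note: negative values mostly reflect intrinsic compound fluorescence rather than true enhancement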
Aptamer quench SP: counter-screen for GRK2 aptamer inhibitors: fluorescent aptamer quenchers; 2,000 tested, under 10 active; Carboxyfluorescein RNA aptamer on beads, flow cytometry quenching; stronger effect = lower value; fluorescence response (% of DMSO), % at 10 µM; shares compounds with GRK2 inh;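 active = compounds that quench the bead-bound fluorescent RNA probe, cutting fluorescence to under half of the solvent control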;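 note: counterscreen run without GRK2 so only probe quenching by compound is measured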
GRK2 CP2: human GRK2 inhibition confirmation, cherry pick 2; shares compounds with GRK2 inh; bead-bound GRK2, FAM-aptamer displacement, flow cytometry; inhibition of aptamer binding, % at 10 µM; 360 tested, under 10 active;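 active = inhibition of aptamer binding above 40%, about triple the noise seen with nonglowing compounds, on plates passing quality control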;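 note: negative values mostly come from compounds that fluoresce themselves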
FAM quench SP: quenches fluorescent RNA aptamer, GRK2 hit artifact. shares compounds with GRK2 inh. carboxyfluorescein RNA aptamer beads, flow cytometry quenching; stronger effect = lower value. fluorescence response vs DMSO, % at 10 µM. 360 tested, under 10 active. AID 588494;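 active = response vs DMSO under 50%, meaning signal dropped by over half, treated as fluorescence quencher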;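 note: labelled aptamer on streptavidin beads without GRK2 as a quench counter-screen; 100% = bead fluorescence of DMSO wells and lower means quenching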
Active calls of the source: *; u = inconclusive; x = not tested or not shown. The list is not random: actives were taken first. Their share in the collection is about 1.9%. Unless noted, the rule behind the calls is not given here.

SMILES	PERK inhibitor	MLLE-PAM2 inh	PABP FP inh	eIF4H inh	GRK2 inh	GRK2 CP1	Aptamer quench SP	others
CN(Cc1ccco1)S(=O)(=O)c1csc(C(N)=O)c1	x	-2.0	13.2	8.3	3.0	x	x
Cc1ccc(S(=O)(=O)C2(C(=O)NC3CCCC3)CC2)cc1	-0.6	-23.6	-9.1	-5.9	0.0	x	x	GRK2 CP2=-27.8;FAM quench SP=103.0
CCC(C)Oc1nc2ccccc2nc1NS(=O)(=O)c1ccccc1 (stereo not drawn)	-0.7	8.0	-4.3	-3.9	82.0*	0.3	100.6
Cc1cc(/C=N/NC(N)=O)c(C)c(CO)c1	1.5	-12.2	-3.7	-8.4	77.0*	2.9	98.2
CCN(CC)C(=O)CSc1nc2sc3c(c2c(=O)n1CCCOC)CCC3	x	1.4	-1.4	-1.4	0.0	x	x	GRK2 CP2=-13.8;FAM quench SP=100.0
COc1ccc(CCNC(=O)CN(C)S(=O)(=O)c2ccc(OC)cc2)cc1	x	3.0	-3.6	3.5	60.0*	8.2	99.0
O=C1NC(=S)N/C1=C\c1ccccc1OCc1ccc(C(=O)O)cc1	0.2	8.9	12.6	-2.8	0.0	x	x
C=CC[n+]1c(-c2ccc(C)cc2)csc1Nc1ccc(NC(C)=O)cc1	0.1	-11.6	-10.4	-8.9	x	x	x
CN(C(=O)COC(=O)c1cccnc1Nc1cccc(C(F)(F)F)c1)C1CCS(=O)(=O)C1 (stereo not drawn)	-0.3	-11.2	7.9	-7.8	0.0	-3.0	97.9
O=C(Nc1ccc(C2=NCCN2)cc1)c1ccc(Cl)c(C(=O)Nc2ccc(C3=NCCN3)cc2)c1	0.2	x	36.2	14.2	0.0	x	x
O=C(N/N=C/c1ccc(OC(=O)c2ccc([N+](=O)[O-])cc2)cc1)c1cccnc1	x	16.8	-2.5	5.3	0.0	x	x
Cc1ccc(S(=O)(=O)N2CCOCC2)cc1NC(=O)COC(=O)c1ccc2c(c1)OCO2	1.2	0.0	-2.9	0.7	100.0*	4.5	67.2
COC(=O)CSc1nnc(C)c(=O)[nH]1	0.4	11.7	2.4	0.6	0.0	x	x
CCN1C[C@@H]2[C@@H]3C(=O)N(Cc4ccccc4)C(=O)[C@@H]3[C@](CC)(C1=O)N2C(=O)c1ccc(F)cc1	x	-13.7	x	x	x	x	x
CCn1c(=O)c2cc(C(=O)NCCC(C)C)sc2c2ccccc21	x	2.9	3.0	0.4	51.0*	x	95.3
COc1ccc(NC(=O)CSCC(=O)N2CCN(C(=O)c3ccco3)CC2)cc1	x	20.0	x	x	2.0	x	x
CCN(CC(=O)Nc1c(F)cccc1F)C(=O)CNC(=O)c1ccc2ccccc2c1	x	2.4	x	x	0.0	x	x
Cc1ccn2c(CNCC3OCCc4ccccc43)c(C(=O)N3CCCCCC3)nc2c1 (stereo not drawn)	0.0	4.4	2.7	0.5	0.0	4.8	103.2
Cc1cccc(NC(=O)CCC(=O)N/N=C/c2ccc(O)cc2O)c1	x	6.0	4.9	11.5	56.0*	1.5	104.8
Cc1c(Cl)cccc1NC(=O)c1ccccc1-c1ccccc1C(=O)O	x	6.9	-2.8	-16.9	10.0	x	x
Cc1ccc(S(=O)(=O)N2CCOCC2)cc1C(=O)OCC(=O)NC1CC1	x	-10.6	x	x	4.0	x	x
Cc1cc2ccccc2n1CCNC(=O)C1CCCCC1	-0.7	11.5	-16.2	18.7	12.0	x	x
CCC(=O)N1CCCC(C)(C(=O)Nc2ccc3scnc3c2)C1 (stereo not drawn)	x	-9.9	x	x	x	x	x
CC(C)(C)OC(=O)N[C@@H](Cc1ccccc1)C(=O)N1CCC(C(=O)N[C@@H](Cc2c[nH]c3ccccc23)C(=O)O)CC1	x	-8.7	-7.7	-0.3	0.0	x	x
Cc1c(CCO)c(=O)[nH]n1S(=O)(=O)c1ccc(F)cc1	x	3.4	-3.6	4.0	0.0	x	x
SMILES	PERK inhibitor	MLLE-PAM2 inh	PABP FP inh	eIF4H inh	GRK2 inh	GRK2 CP1	Aptamer quench SP	others
O=C(NCC1CCCO1)C1CCCN1C(=O)Nc1ccc(Cl)c(Cl)c1 (stereo not drawn)	-0.6	8.3	0.9	3.6	53.0*	-5.1	99.0
C=C(C)C1CC=C(C)/C(=N\NC(=O)CCc2ccccc2)C1 (stereo not drawn)	0.9	-3.4	-0.3	-4.7	0.0	x	x
Cc1ccccc1OCC(=O)Nc1ccc(C(=O)Nc2ccccc2C(=O)O)cc1	x	4.3	10.6	-0.2	0.0	x	x
NCCCC[C@H]1NC(=O)[C@H](CCC(=O)O)NC(=O)c2cc([N+](=O)[O-])cc(I)c2OCC[C@@H](C(N)=O)NC1=O	0.4	x	2.5	23.2	56.0*	36.6	101.5
COc1ccccc1NC(=O)CCS(=O)(=O)c1ccccc1	0.5	1.9	2.0	5.4	0.0	x	x	GRK2 CP2=-9.4;FAM quench SP=102.0
O=C(CSc1ccccc1C(=O)O)NC1CCCCCCC1	0.5	2.8	2.4	0.9	0.0	x	x
Cc1ccc(CNC(=O)C2CCCN(Cc3cnn(-c4ccccc4)c3-n3cccc3)C2)cc1 (stereo not drawn)	-0.1	8.4	-6.2	3.0	5.0	-4.2	99.2
Cc1ccc(-c2cc(-c3ccc(F)cc3)nc(N)c2C#N)o1	-0.1	-4.6	19.6	25.2	2.0	x	x
CCCOC(=O)c1cc(-c2ccc(/C=C3/C(=O)N(C)C(=O)C(C#N)=C3C)o2)ccc1Cl	2.3	-1.9	x	x	52.0*	-0.3	96.0
COc1ccc(OC)c(NC(=O)c2ccccc2OC(C)=O)c1	x	-3.0	x	x	1.0	x	x
COc1ccc(CN2C(=O)C(CC(C)C)Nc3ncnc(N4CCOCC4)c32)cc1 (stereo not drawn)	x	-2.1	x	x	97.0*	-0.1	96.3
COc1cccc(CC2(CO)CCCN(Cc3cn[nH]c3-c3ccc(F)cc3)C2)c1 (stereo not drawn)	2.0	-10.0	-4.3	-5.2	0.0	-3.0	103.6
Cc1cc2ccccc2n1CCNC(=O)C1CCCC1	-1.4	23.7	74.9*	u	99.0*	-0.7	100.4	GRK2 CP2=-1.1;FAM quench SP=99.0
Cc1nc(N2CCN(c3ccccn3)CC2)c2c(C)c(C(=O)N3CCN(c4cccc(Cl)c4)CC3)sc2n1	x	0.0	9.1	3.2	0.0	x	x
Cc1cccc2c(C(=O)Nn3cnnc3)cc(-c3ccccc3Cl)nc12	-0.3	-46.4	1.2	16.0	0.0	x	x
CCOC(=O)c1ccc2nc(NC(=O)C(C)C)sc2c1	-0.6	-11.1	-7.0	2.8	62.0*	-0.8	97.4
Cc1cc(-c2ccc(Cl)cc2)n2nc(C)cc2n1	x	4.5	3.0	1.6	45.0*	-4.8	102.3
Cc1nc2ccc(-c3nc4ccc(N)cc4[nH]3)cc2[nH]1	0.8	-1.8	36.2	23.2	88.0*	-25.1	102.3
CN1CCOC(=O)/C1=N/Nc1cc(Cl)ccc1Cl	1.4	0.0	5.4	-2.6	57.0*	-5.6	96.4
CCOC(=O)N1CCN(C(=O)C(=O)Nc2sc3c(c2C(=O)O)CC(C)(C)OC3)CC1	x	-2.5	2.8	-13.3	1.0	x	x
CC(Sc1nc2sc3c(c2c(=O)n1-c1ccccc1)CCCC3)C(=O)O (stereo not drawn)	1.9	3.3	-10.9	-5.6	0.0	x	x
CC(=O)Oc1ccc(Cl)cc1CN(C(C)=O)C1CCCCC1	x	21.2	x	x	x	x	x
